Positions count from the first letter of the chain named. Whole data set: some 24,000 sequences, median “enrichment r” near 0.99, cut for the highest 2% near 3.7. Shown is part of a subset that was picked to be rich in the highest values.
T1: UNK ZnF1-3 (human, UniProt Q9C0B0 31-174)
T1 sequence: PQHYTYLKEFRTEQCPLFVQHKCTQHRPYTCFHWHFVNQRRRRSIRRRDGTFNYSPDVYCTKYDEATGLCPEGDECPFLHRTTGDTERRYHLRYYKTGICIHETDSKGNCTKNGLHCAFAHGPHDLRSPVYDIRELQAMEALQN

B1: chr12:98991669:98991670:+_ENSG00000075415_ENST00000552981|hu_mus|motif|central (ssRNA)
RNA: GGGAGUUCUACAGUCCGACGAUCGAAUCCAUUAAAUAUGCCUUUGUACUUCUGAGGGUCCACCUGCAUGCGGCACUUUACGGAGUCCAGGGGAACAACAGCAGUGUGUGUCAGCCCACAACUUAAGACCCCACCAAAGCCACACAACAGAGGAUUGAGCAUCA
B2: chr4:115894766:115894767:+_ENSMUSG00000028698_ENSMUST00000030464|mus_hu|mus_mus_mus_hu_True|1_98 (ssRNA)
RNA: GGGAGUUCUACAGUCCGACGAUCUUCCACACGGAAAGUACUUGGGGGUUUUCCAACGGCCAGUACCAGUCCGGCCAAACUACCCGAACAGGGUCCUCCCCCUCUCUCCUACAGAACACAACAAAAUGCCCCCGAACCCCGAACCAACAGAGGAUUGAGCAUCA
B3: chr2:69705335:69705336:+_ENSMUSG00000068882_ENSMUST00000090852|mus_mus|FALSE|FALSE (ssRNA)
RNA: GGGAGUUCUACAGUCCGACGAUCUUGGCCUUUAUCGUCUAGCCAUUCUUUUAUAUCAUCAAGGGUGGCGUCAGUUGGGAAACCUUUAAUAUAAACAGAUCUGUUUUUUACAUCAUUCUUAUACUCAUCCGUCACUUCAGGGAGCAACAGAGGAUUGAGCAUCA
B4: chr8:122087627:122087628:-_ENSMUSG00000034189_ENSMUST00000036049|mus_mus|FALSE|FALSE (ssRNA)
RNA: GGGAGUUCUACAGUCCGACGAUCGCAUUAAAGGCGUGAGCCCCCACGCCCAGCCUGAGGAACAUCUUGAAAGCCAAUACUAUAAUCAGUCACCUGUAAAAGGAAAACAGGUGACUUCUCAAAAAAAAAAAAAAAAGAAAGAAACAACAGAGGAUUGAGCAUCA
B5: chr8:124405102:124405103:-_ENSMUSG00000040010_ENSMUST00000045557|mus_mus|motif|central (ssRNA)
RNA: GGGAGUUCUACAGUCCGACGAUCCCCAAAAAAACAAAAAGCCUCACAAAACAGCAGACCUCUGUACCCCCCCCCCAGUCGGAUGUAACAGGCUAGCCAUUAAUACAAUAGUAAAAGACAUUAUAACCACAGCACUAUCUCAGGCAACAGAGGAUUGAGCAUCA
B6: chr13:41369856:41369857:+_ENSMUSG00000091264_ENSMUST00000165561|mus_hu|FALSE|FALSE (ssRNA)
RNA: GGGAGUUCUACAGUCCGACGAUCGCACUUCAUUCUUGUACAAAGCAGGUAACACUAAACAGGAAGGUUGUUUAAUUCACAUCUCUUCUCCCUGGUAAACACUCAGCCCAGAGUUCAGUUGAGACAAACACGGAAACCUGGCAACAACAGAGGAUUGAGCAUCA
B7: chr1:23884524:23884525:-_ENSG00000117318_ENST00000374561|perfect_dup|FALSE|FALSE (ssRNA)
RNA: GGGAGUUCUACAGUCCGACGAUCUUUAAUAUACAUCGCAUUGUUACAGAAAGUCACCUUCCUGUAAAAAAGGUACAAAACCUAUAUACUCUAUUAUAGAGUUCAUAAAUCAGGGCAACAGAACCUUUCUCCAAGGAGACCAGACAACAGAGGAUUGAGCAUCA
B8: chr12:48362563:48362564:+_ENSG00000134291_ENST00000256686|hu_hu|hu_hu_hu_mus_False|98_108 (ssRNA)
RNA: GGGAGUUCUACAGUCCGACGAUCUCCGAAGGGUGAAUCAAGCCCCACUUGCGGGGGAAACUGUAAUCACUUUGUAUGGGGAAGGAAAAGAAACGCCAAAAACUUUCCAAAAAGCGGGGGUGGGGUGAGGCGGGAGGGGGAGGUCAACAGAGGAUUGAGCAUCA
B9: chr8:122087627:122087628:-_ENSMUSG00000034189_ENSMUST00000036049|mus_mus|motif|central (ssRNA)
RNA: B4 RNA with U80G, A81G
B10: 107960272_107965159_2041_CDS_ENSG00000166266_ENST00000393094|human|control|control (ssRNA)
RNA: GGGAGUUCUACAGUCCGACGAUCUCUAGCAAGCUUGUUUACAUAAUCCGCUGGCAUACCAACUUCUCUUAGCCACUCUACCAUGUUUUCUUCAAUUUCACUAUCGGCAGAGAUGUCUAAUAUAAGACGUCGUGUCAAAUGAGCCAACAGAGGAUUGAGCAUCA
B11: chr1:95363480:95363481:-_ENSG00000117519_ENST00000538964|hu_mus|FALSE|FALSE (ssRNA)
RNA: GGGAGUUCUACAGUCCGACGAUCCGUGCCCUGGCUUCCGUUGUGAAUGACAGGUUCUGUGGGUGCGGCACAGUACUUGGGGUCAUAUACUUGCCGCCCAAGCCCAUACACGCUCAUUCCUUUCUGGGAAGCAACUUUGUUGGUCAACAGAGGAUUGAGCAUCA
B12: chr12:48362563:48362564:+_ENSG00000134291_ENST00000256686|hu_hu|hu_hu_hu_mus_False|58_98 (ssRNA)
RNA: GGGAGUUCUACAGUCCGACGAUCUCCGUCAAGCCCUUCAAGCCCCACUUGCGGGGGAAACUGUAAUCACUUUGUAUUUCUAAAAAAAAGAAACGCCAAAAACUUUCCAAAAAGCGGGGGUGGGGUGAGGCGGGAGGGGGAGGUCAACAGAGGAUUGAGCAUCA
B13: 60821080_60823165_1073_3pUTR_ENSMUSG00000021559_ENSMUST00000077453|mouse|control|control (ssRNA)
RNA: GGGAGUUCUACAGUCCGACGAUCUUCGACUAAGUGCUUGUUGGGUGUCUUUAGGCUUGAUCCAGGGGUGCUGCAAACUGUCCUGGAUUGUCAUCCUCUUCUUUGGAUCCUUGACCAGCAGUCUUCUGAUGAAAUCUUUGGCAACAACAGAGGAUUGAGCAUCA
B14: chr1:186721242:186721243:-_ENSMUSG00000026620_ENSMUST00000027929|mus_mus|FALSE|FALSE (ssRNA)
RNA: GGGAGUUCUACAGUCCGACGAUCAUAAUGAGUAUUAAAAAGAUGUGCCUUUUCUAGUGGCUUUACGUCGCAUACGUCACUAAUUAUGAAAGAAGGCAAAUGACCAGUUACAAAGCUCCACAUGACUGGAAUAAUGAUGUGGAACAACAGAGGAUUGAGCAUCA
B15: 219445452_219447802_500_3pUTR_ENSG00000144580_ENST00000542068|human|control|control (ssRNA)
RNA: GGGAGUUCUACAGUCCGACGAUCCUGGAUGUGAUGCUACACAUUGCAGUAAUGCCAGAGCAUUGCAAACUCUGUUAGACUGGUGUGCUGUCAAGGUGGGUGGGUUGAUAGAUGGAUAAAUAUUUACAAUUUCCUGUAAAAGUGCAACAGAGGAUUGAGCAUCA
B16: chr16:94690093:94690094:+_ENSMUSG00000040785_ENSMUST00000117648|mus_hu|mus_mus_mus_hu_True|8_88 (ssRNA)
RNA: GGGAGUUCUACAGUCCGACGAUCGGGCUGGGAUGACGGACACACAGAUCUUCCCAGAGGGGGAAAAAGUCUUAGUCGAUACUAAUUAAAAAGUGUUAAUGAUUUUUGAAAAUCAGAUUACAUCUAUUUGAAUCAUAAAGCAAACAACAGAGGAUUGAGCAUCA
B17: chr1:169302553:169302554:-_ENSMUSG00000026688_ENSMUST00000028005|mus_mus|FALSE|FALSE (ssRNA)
RNA: GGGAGUUCUACAGUCCGACGAUCAUGCAGGCAGGAGCUUUAGGUAUGAGGCUGAUGCCAGAUAAGUUUUUAUUAUAUUAAAAAAAAAAAAAAAACCAGUGCAACUGGAAAUCAGGGUGAGUCGCUGGAGGUGAGUGAGAGUCGCAACAGAGGAUUGAGCAUCA
B18: chr8:59070621:59070622:+_ENSMUSG00000038206_ENSMUST00000040218|mus_mus|motif|central (ssRNA)
RNA: GGGAGUUCUACAGUCCGACGAUCAAACAUGAUGAGCAAAUUAAGAAAAGUUCUGUAAAAUUAGUUAGUUCUGAGAUUUCGGAACGGGAAAACAGUGAAACAAAAAAGGGGGGGUGCAGUCAAGCUGGAUUUUACACACAGGCUCAACAGAGGAUUGAGCAUCA
B19: chr5:136386016:136386017:-_ENSMUSG00000051391_ENSMUST00000055808|mus_mus|motif|central (ssRNA)
RNA: GGGAGUUCUACAGUCCGACGAUCGGGGGUAUUUAACGGUUUCUGUUUUUGUGAUGGGCUGACCUUAAGGGUAAAGAAGAACGGAAAAAAAAAGUAUCCCCCGCAGCCCCCUCCCAAACACCCAUCAACCAAAACGGAACAGGGCAACAGAGGAUUGAGCAUCA
B20: chr8:59070621:59070622:+_ENSMUSG00000038206_ENSMUST00000040218|mus_mus|FALSE|FALSE (ssRNA)
RNA: B18 RNA with G80U, G81A, G85U, G86A
B21: chr7:141441981:141441982:+_ENSG00000106028_ENST00000265304|hu_mus|hu_hu_hu_mus_False|1_8 (ssRNA)
RNA: GGGAGUUCUACAGUCCGACGAUCCUCAUGUCUUACAAACUGACGAAAUACCUGUAACACAGGUCUUCGAAACAUGGCUUCUGUUUUUCUUACAACCUAAUCUUUAGGCUUUUCCUAAAGGAAAGAAUAACCCGAGCAGCCCAGCAACAGAGGAUUGAGCAUCA
B22: chr11:46405157:46405158:+_ENSG00000110492_ENST00000395566|hu_hu|hu_hu_hu_mus_False|8_78 (ssRNA)
RNA: GGGAGUUCUACAGUCCGACGAUCCCCUCCCCACUUUGGGCACUUGGUGUGGGCGUGAAGGCAGGGCCGUGAUUGACAGAGCUGACAGGAAGACAAAAGGCACUGGUGGGUUAUAUCUUGGGCCUGUGAGAGGGAGGGGCUCCGCAACAGAGGAUUGAGCAUCA

biological target: T1, UNK ZnF1-3; test: nsRBNS (natural sequence RNA bind-n-seq); RBNS binding buffer (assumed for nsRBNS): 25 mM Tris pH 7.5, 150 mM KCl, 3 mM MgCl2, 0.01% Triton X-100, 500 ug/ml BSA, 20 U/ml SUPERase-In, 4 C; UNK is unkempt and MSI1 is Musashi-1; names of the RNAs are library labels; protein concentration not given here; high values mean tight binding

Row | Binder | binding signal
1 | B1 | 1.12 enrichment R
2 | B2 | 1.29 enrichment R
3 | B3 | 1.08 enrichment R
4 | B4 | 5.88 enrichment R
5 | B5 | 2.38 enrichment R
6 | B6 | 1.42 enrichment R
7 | B7 | 0.848 enrichment R
8 | B8 | 1.98 enrichment R
9 | B9 | 4.56 enrichment R
10 | B10 | 0.643 enrichment R
11 | B11 | 0.529 enrichment R
12 | B12 | 1.56 enrichment R
13 | B13 | 0.466 enrichment R
14 | B14 | 0.52 enrichment R
15 | B15 | 1.19 enrichment R
16 | B16 | 1.05 enrichment R
17 | B17 | 7.4 enrichment R
18 | B18 | 9.45 enrichment R
19 | B19 | 0.928 enrichment R
20 | B20 | 7.52 enrichment R
21 | B21 | 0.751 enrichment R
22 | B22 | 2.15 enrichment R

Source: paper PMC12136788
